Only some compounds are listed: those with a hit (about 4.6% of all), similar ones and a draw of the others.
D1 antagonist: human D1 dopamine receptor antagonism. AID 504652. HEK293 TREx D1 cells, calcium flux, dopamine EC80; stronger effect = lower value. P21728. 360,000 tested, 3.2% active. activity change, negative = inhibition, % at 10 µM; in the data active = activity change below about -30%
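Tetracycline-induced HEK293 T-REx cells with force-coupled D1 receptor were loaded with a no-wash calcium dye. Compound was added after a 10 s baseline and read kinetically for 180 s; EC80 dopamine was then added and calcium flux followed another 180 s.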
TRHR PAM: allosterically enhances the human TRH receptor; TRHR cells, fluo-8 calcium fluorescence, EC20 TRH enhancement; 360,000 tested, 0.66% active; enhancement, % at 2 µM; in the data active = enhancement above about 30%
Target sequence (P34981 whole entry, looked up): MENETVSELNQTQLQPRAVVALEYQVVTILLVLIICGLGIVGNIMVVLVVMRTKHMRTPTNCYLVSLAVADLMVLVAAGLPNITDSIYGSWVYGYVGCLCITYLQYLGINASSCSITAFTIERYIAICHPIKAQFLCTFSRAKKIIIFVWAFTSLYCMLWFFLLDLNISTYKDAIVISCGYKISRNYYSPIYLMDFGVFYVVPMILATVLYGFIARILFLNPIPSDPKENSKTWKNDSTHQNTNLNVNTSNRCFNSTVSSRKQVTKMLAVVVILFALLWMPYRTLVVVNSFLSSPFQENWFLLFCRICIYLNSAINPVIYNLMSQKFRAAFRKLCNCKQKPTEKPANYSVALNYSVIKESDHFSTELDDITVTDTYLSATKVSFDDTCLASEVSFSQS
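Enhancer read-out: after compound pinning and an initial kinetic agonist-mode read, an EC20 of TRH (10 nM final) was injected and fluo-8 calcium signal (Ex 480/Em 530) followed at 1 s/cycle for 100 cycles in TRHR-expressing cells.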
D1 ag: agonists of human D1 dopamine receptor; P21728; HEK293 T-REx D1 cells, calcium flux, agonist mode; activation, % at 2 µM; 360,000 tested, 1% active
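Agonism was scored from calcium flux recorded over 180 s (1 read/s) after pintool compound addition, following a 10-cycle baseline. Cells were inducible force-coupled HEK293 TREx D1, plated overnight at 30 C and loaded with no-wash calcium dye.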
D1 PAM: enhances dopamine response at the human D1 receptor; 360,000 tested, 0.036% active; P21728; HEK293 TREx D1 cells, calcium flux, dopamine EC20 potentiation; potentiation, % at 10 µM; in the data active = potentiation above about 30%
TRHR agonist: agonists of human TRH receptor; TRHR cells, calcium flux fluo-8, FDSS agonist mode; activation, % at 2 µM; 360,000 tested, 0.18% active; AID 493084
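Steps: seed TRHR cells overnight; add fluo-8 no-wash Ca dye, RT 30 min–1.5 h; record 10 s baseline; pin-transfer compounds; monitor fluorescence 1 cycle/s for the agonist window. Calcium increases flag candidate agonists.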
Of the large screens only hits and unclear results are named; the others gave an inactive call. Cut-off read from the data, not from the text of the source, unless noted: active = activation above about 30%; inactive = the rest.

O=C(Oc1ccccc1)c1ccc(COC(=O)c2cnccn2)cc1	none
CCOc1ccc(/C=C/c2nc(C#N)c(N3CCCCC3)o2)cc1	none
O=c1[nH]c(Cc2ccc(F)cc2)nc2scc(-c3ccc(F)cc3)c12	none
Cc1ccc(C)c(C(=O)COC(=O)c2ccccc2N2C(=O)C3C4CCC(C4)C3C2=O)c1 (stereo unspecified)	D1 antagonist -42
CCOC(=O)CSc1nc2sc3c(c2c(=O)n1-c1ccc(OCC)cc1)CCN(C)C3	D1 ag 30
Cc1ccc(-c2csc3nc(CN(C)Cc4ccccc4)[nH]c(=O)c23)cc1	D1 antagonist -36
Cc1nnc(SCC(=O)NCC2COc3ccccc3O2)s1 (stereo unspecified)	D1 antagonist -31
O=C(Nc1ccc2ccccc2c1)c1ccccc1O	D1 antagonist -34
O=C(NCC1CCCO1)c1ccc(S(=O)(=O)Nc2ccccc2F)cc1 (stereo unspecified)	D1 antagonist -38
CCC(C)NC(=O)c1nn(-c2ccc(C)cc2)nc1CO (stereo unspecified)	none
CCCc1cc(N2CCN(c3cccc(C)c3C)CC2)n2cnnc2n1	none
Cc1ccc2c(c1)-c1c(cnn1CC(=O)O)CO2	none
COC(=O)c1ccccc1S(=O)(=O)N1CCC(C(=O)OCc2ccc([N+](=O)[O-])cc2)CC1	D1 antagonist -40.1
O=C1CC(N2CCN(S(=O)(=O)c3ccccc3F)CC2)C(=O)N1c1ccccc1Cl (stereo unspecified)	none
CC(=O)Nc1cccc(C(=O)OCc2ccc(C(=O)Oc3ccc(Cl)cc3)cc2)c1	D1 antagonist -32.0
O=C(Nc1nc2c(s1)CN(Cc1ccccc1)CC2)C1CCC1	none
O=S(=O)(c1ccc(NC(=S)NCc2ccc(F)cc2)cc1)N1CCOCC1	D1 antagonist -49, D1 ag 30
COc1cc2ccccc2cc1C(=O)Nc1ccc2oc(-c3cc(Br)ccc3Cl)nc2c1	none
COc1cc2[nH]c(C(=O)NCCc3ccccc3)cc2c(OC)c1OC	none
CC(Sc1ncnc2ccccc12)C(=O)Nc1ccc2c(c1)OCO2 (stereo unspecified)	D1 antagonist -32.8
CCn1cc(C(=O)N(C)c2cc(C)ccc2C)c2cc(OC)c(OC)cc2c1=O	D1 antagonist -34
CN(Cc1ccccc1F)C(=O)CN1CCN(S(=O)(=O)c2ccc3c(c2)OCCCO3)CC1	D1 antagonist -31
Cc1ccc(-c2csc3nc(-c4ccncc4)[nH]c(=O)c23)cc1	D1 antagonist -34
O=C(CN1CCN(C2CCCCC2)C(=O)C1=O)Nc1ccc(Cl)cc1	none
CCOc1ccc(-c2cc(C(=O)NCCc3ccccc3)c3c(-c4ccc(C)cc4)[nH]nc3n2)cc1	none
O=C(Nc1c(Cl)cccc1Cl)c1cc(-c2ccc3c(c2)OCO3)on1	none
CCS(=O)(=O)c1nc(NC(C)=O)n[nH]1	D1 antagonist -45.7
COCC(=O)O[C@]1(CCN(C)CCCc2nc3ccccc3[nH]2)CCc2cc(F)ccc2[C@@H]1C(C)C	D1 ag 66.8
COc1cccc(CNC(=O)C2CCN(C(=O)N3CCOc4ccc(Cl)cc43)CC2)c1OC	none
COc1ccc(N2CCN(c3nc4ccccc4n4c(C)nnc34)CC2)cc1	D1 antagonist -76
COC(=O)C1(C)CCc2cc(OC)ccc2C1=O (stereo unspecified)	D1 antagonist -46
CCOC(=O)CN1C(=O)S/C(=C/c2ccc3c(c2)n(C)c(=O)n3C)C1=O	none
CCOC(=O)c1cc(C)n(CC2CCC(C(=O)Nc3cccc(Cl)c3)CC2)c1C (stereo unspecified)	none
C=C(C)c1cc2c(s1)c1cnn(Cc3ccccc3F)c(=O)c1n2C	none
CCCCNC(=O)Cn1cnc2ccc(S(=O)(=O)N3CCC(C)CC3)cc2c1=O	none
CN1CCN(CCCNC(=O)c2ccc(NC(=O)C3=CSCCO3)cc2)CC1	none
CCOC(=O)COc1ccc(S(=O)(=O)Nc2ccc3c(c2)OCO3)cc1	D1 ag 63
CCOC(=O)c1ccc(NC(=O)C2Cc3ccccc3CN2S(=O)(=O)c2ccc(Cl)cc2)cc1 (stereo unspecified)	none
CCC(CO)N=CC1=C(O)CC(c2ccccc2)CC1=O (stereo unspecified)	TRHR PAM 32
O=C(O)C1CCCCC1C(=O)OCCCCOC(=O)C1CCCCC1C(=O)O (stereo unspecified)	D1 antagonist -31

Screens from PubChem.
